Screening data from PubChem BioAssay.
In the library only some 19% were active in any assay of this set; here they are far more common.
HT1080NT lethal: qHTS for induction of synthetic lethality in tumor cells producing 2HG: qHTS for the HT-1080-NT fibrosarcoma cell line; HT-1080-NT fibrosarcoma viability, CellTiter-Glo ATP luminescence, 48 h; Potency, µM (titrated, usually from 46.1 µM), for inactives: top-dose activity, negative = less viability, most hits filed as cytotoxic; 360,000 compounds, 1.6% hits;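 further: NT is the 2HG producing partner of a matched IDH1 knockdown line; potency means the concentration at half of the fitted maximal effect; 0% = DMSO-treated cells and -100% = media-only wells without cells; nearly all actives have a fitted effect of over 55% in size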
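Toxicity toward the 2HG-producing NT line was scored as %Activity, normalised to DMSO and no-cell wells, from CellTiter-Glo luminescence after 48 hours' treatment.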
HT1080 IDH1KD tx: qHTS for induction of synthetic lethality in tumor cells producing 2HG: qHTS for the HT-1080-IDH1KD cell line | AID 686971, 2013 | HT-1080 IDH1 knockdown viability, ATP luminescence, 48 h | 360,000 compounds, 2% hits | Potency, µM (titrated, usually from 46.1 µM), for the others: at the highest dose activity, negative = toxicity, most hits filed as cytotoxic;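 further: potency means the concentration at half of the fitted maximal effect; 0% = DMSO wells and -100% = cell-free medium wells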
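In this qHTS, HT-1080 cells depleted of IDH1 are exposed for 48 h at 37 °C to compound titrations. Toxicity is scored from CellTiter-Glo luminescence, with DMSO as full viability and medium alone as none.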
TDP1 cell noCPT: qHTS for Inhibitors of human tyrosyl-DNA phosphodiesterase 1 (TDP1): qHTS in cells in absence of CPT; Potency, µM (top dose mostly 46.2 µM), for inactives: top-dose activity change, negative = growth inhibition, actives largely listed as inhibitors; 420,000 compounds, 15% hits; DT40 Tdp1-/- hTDP1 cells, no CPT, ATP luminescence, 48 h; further: potency means the concentration at half of the fitted maximal effect; nearly all actives have a fitted effect of over 55% in size
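No-CPT arm: Tdp1-/-;hTDP1 DT40 cells (400/well) plus compounds, incubated ≥48 hr at 37 °C. Readout CellTiter-Glo luminescence.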
TDP1 cell CPT: qHTS for Inhibitors of human tyrosyl-DNA phosphodiesterase 1 (TDP1): qHTS in cells in presence of CPT; Potency, µM (series often up to 46.2 µM), for inactives: top-dose activity change, negative = growth inhibition, actives largely listed as inhibitors; chicken DT40 Tdp1-/-;hTDP1 cells + 20 nM CPT, ATP luminescence, 48 h; 420,000 compounds, 12% hits; AID 686979, 2013; further: potency means the concentration at half of the fitted maximal effect; nearly all actives have a fitted effect of over 55% in size
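Chicken DT40 Tdp1-/- cells stably complemented with human TDP1 were seeded at 400 cells/well in medium containing 20 nM camptothecin, exposed to pin-transferred compounds, and grown at 37 °C for at least 48 hr. Viability was read as ATP luminescence.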
IL1B secr inh: qHTS for Inhibitors of Inflammasome Signaling: IL-1-beta AlphaLISA Primary Screen | 360,000 compounds, 4.7% hits | AID 743279, 2014 | THP-1 LPS/ATP IL-1B secretion, AlphaLISA, 16 h; stronger effect = lower value | activity change, % at 57.5 µM; in the data active means activity change below about -50%; inconclusive means mostly about -30% to -49%
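Secreted IL-1B measured by AlphaLISA bead assay after 16 h compound exposure of THP-1 cells; compounds (final up to 57.5 uM) added 1 h before LPS (250 ng/mL) and ATP (1.25 mM) stimulation; lower signal means less secretion.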
Starred values were filed as active, the others as inactive; ? = inconclusive; . = no result given; [ ] = dose if it differs, or a comment. Unless noted, the call rests on the fitted dose curve; in most records, active means well fitted curve in the direction sought with a large enough effect; inconclusive means small, poorly fitted or top-dose-only effect, or another doubt; inactive means no such curve, though single readings can be large; an effect the other way counts as inactive or inconclusive. Unless noted, on the % scale 0 is the no-effect control and ±100 the full control effect.

SMILES | HT1080NT lethal | HT1080 IDH1KD tx | TDP1 cell noCPT | TDP1 cell CPT | IL1B secr inh
CC1CCN(S(=O)(=O)c2ccc3nc(-c4cccnc4)cc(C(=O)NCCCOC(C)C)c3c2)CC1 | . | . | 10.5% | 4.0% | .
Cc1cccc(NS(=O)(=O)c2cccc(C(=O)N3CCCCCCC3)c2)c1 | -8.4% | -0.4% | 5.17µM* | 18.4µM* | -60.2*
COc1cccc(C(=O)C2CCCN(Cc3cccn3-c3ccccn3)C2)c1 (centres undefined) | ? | ? | 18.4µM* | ? | ?
CCCn1c(=NC(=O)CS(=O)(=O)c2ccccc2)sc2cc(S(C)(=O)=O)ccc21 | -1.8% | 10.7% | -2.2% | 2.7% | -1.4
C[C@H](CO)N1C[C@H](C)[C@@H](CN(C)Cc2ccncc2)Oc2c(NS(=O)(=O)c3ccccc3)cccc2C1=O | 8.3% | -0.3% | -23.7% | -0.7% | -3.4
CC(C)C(Cl)=NOC(=O)Nc1ccc(F)cc1 | -8.4% | 16.4µM* | 2.31µM* | 1.46µM* | -99.6*
Cn1nc(C(C)(C)C)cc1NC(=O)C1(C)CCN1C(=O)CCc1ccccc1 (centres undefined) | -0.6% | 0.0% | ? | ? | -2.7
CC1=NN(C(=O)CSCc2ccccc2)C(O)(c2ccc(Cl)cc2)C1 (centres undefined) | -6.7% | -1.7% | ? | -27.9% | -0.8
Cc1ccc(C)c(-n2cc(CNCCc3cnccn3)c(-c3ccccc3)n2)c1 | -9.9% | 1.9% | ? | ? | ?
Brc1ccc(-c2c[n+]3c(n2-c2ccccc2)SCC3)cc1 | -17.5% | ? | 5.8µM* | 5.8µM* | .
CCN1C[C@@H]2[C@@H]3C(=O)N(Cc4ccccc4)C(=O)[C@@H]3[C@](C)(C1=O)N2C(=O)c1ccc(F)cc1 | 4.5% | 10.8% | 6.9% | -3.7% | 46.4
O=C(NCCc1ccccc1Cl)c1ccc2c(c1)nc1n2CCOC1 | . | . | -17.6% | 12.0% | .
COc1ccccc1C(=O)NCCN1CCC(n2c(=O)[nH]c3ccccc32)CC1 | 7.2% | 26.4% | ? | ? | -6.4
CC1=C(C(=O)OCC2CCCO2)C(c2ccc(Cl)cc2)NC(=O)N1 (centres undefined) | -3.5% | -6.5% | ? | 0.8% | 3.4
O=C(NCCc1ccccc1)C1CCN(Cc2cccc3ccccc23)CC1 | ? | -29.6% | ? | ? | -51.1*
O=C(Nc1cccc2c1CCCC2)c1cc(C2CCCCN2S(=O)(=O)c2cccs2)on1 (centres undefined) | -1.0% | 0.4% | 23.1µM* | 16.4µM* | 19.8
Cn1cc(C(=O)NS(=O)(=O)Nc2ccc(Br)cn2)c2ccccc21 | 10.2% | 28.2% | -13.1% | 19.7% | -13.3
CNC(=S)N/N=C/c1cc(Br)c(OCc2ccncc2)c(OC)c1 | 12.9% | 9.7% | ? | ? | -1.7
COc1ccc(-c2cc(C(F)(F)F)nc(-n3nc(C(F)(F)F)cc3C)n2)cc1 | . | . | 13µM* | 14.6µM* | .
CC(=O)N1CCc2c(sc(NC(=O)c3ccc([N+](=O)[O-])o3)c2C(N)=O)C1 | 6.51µM* | 5.8µM* | 7.31µM* | 3.66µM* | -80.0*
C=C(C)COc1ccc(-c2[nH]ncc2Oc2ccc(OC)cc2)c(O)c1 | ? | ? | ? | ? | -14.4
O=C(NCCc1ccco1)C(=O)NCC1CCCN1S(=O)(=O)c1ccccc1 (centres undefined) | ? | ? | 4.11µM* | 11.6µM* | -4.7
Cc1ccc(C2C(C#N)=C(N)OC3=C2C(=O)CC(C)(C)C3)s1 (centres undefined) | -0.3% | -3.0% | 11.9% | -11.4% | -21.5
COc1ccc(CN(C)Cc2cc(=O)oc3cc(C)c(C(C)C)cc23)cc1OC | ? | -20.3% | ? | ? | -57.7*
Fc1ccc(OCCCCN2CCOCC2)cc1 | 13.8% | 13.6% | 3.1% | 1.3% | 15.3
SMILES | HT1080NT lethal | HT1080 IDH1KD tx | TDP1 cell noCPT | TDP1 cell CPT | IL1B secr inh
Nc1ncnc2c1ncn2[C@@H]1O[C@H](CNCc2ccccc2OC2OC(CO)C(O)C(O)C2O)[C@@H](O)[C@H]1O (some centres undefined) | 8.1% | 4.9% | -3.8% | 5.6% | 6.0
C=CCn1c(CNc2ccc(C)cc2)nnc1SCC(=O)N/N=C/c1ccc(O)cc1O | ? | -16.0%[9.24 µM] | ? | 18.4µM* | 82.1
COc1ccccc1NS(=O)(=O)c1cccc(C(=O)N2CCN(C/C=C/c3ccccc3)CC2)c1 | 3.8% | 2.2% | 20.6µM* | 20.6µM* | -0.8
CCOC(=O)N1CCN(C2=C(NS(=O)(=O)c3ccc(C)cc3)C(=O)c3ccccc3C2=O)CC1 | ? | ? | ? | 8.2µM* | 11.1
CC(=O)N1CC(C)Sc2ccc(S(=O)(=O)NCc3ccc(F)cc3)cc21 (centres undefined) | ? | -19.0% | ? | ? | 40.6
COc1ccc(CSc2nnnn2Cc2ccccc2)cc1OC | 2.7% | 2.3% | -29.8% | -16.3% | -2.1
O=C(Nc1ccnc(=O)[nH]1)c1sc2ccccc2c1Cl | 16.9% | 8.9% | -16.2% | 14.6µM* | 0.0
Cc1cccc(NC(=O)C2CCCN2S(=O)(=O)c2ccc3nc(-c4ccccc4)[nH]c3c2)c1 (centres undefined) | . | . | 18.4µM* | ? | .
CC(CCc1ccccc1)NC(=O)CSc1n[nH]c(-c2ccc(F)cc2)n1 (centres undefined) | . | . | 23.1µM* | ? | .
COc1ccc(CC(=O)NCCc2csc(-c3cccc(F)c3)n2)cc1OC | . | . | ? | -19.2% | .
CC1=C2C3OC(=O)C(C)C3CCC2(C)C=C(Br)C1=O (centres undefined) | -0.2% | 1.9% | 20.6µM* | -11.2% | -13.0
CC(NC(=O)c1cccc(OC2CCN(C3CCN(C)CC3)CC2)c1)c1ccccc1 (centres undefined) | -12.4% | -2.2% | ? | ? | -6.4
Cc1ccccc1Nc1nc(N)nc(COC(=O)[C@@H](NC(=O)c2c(F)cccc2F)C(C)C)n1 | -1.1% | -7.7% | ? | 10.0% | 3.0
NS(=O)(=O)c1ccc(CCNC(=O)/C=C/c2cccc([N+](=O)[O-])c2)cc1 | 1.3% | -1.8% | ? | ? | 11.7
CC[N+](CC)(CC)c1ccc(/C=C/c2ccc3ccccc3n2)cc1 | . | . | 0.0708µM* | 0.0891µM* | .
O=C1CN(C(=O)CSc2nc3cc(Cl)ccc3c(=O)n2Cc2ccccc2)c2ccccc2N1 | -8.2% | -9.8% | ? | ? | -71.7*
CC(=O)c1cccc(S(=O)(=O)NCC2CCCCC2)c1 | 2.6% | -5.1% | ? | 10.5% | 23.1
CCn1cc(/C=C(\NC(=O)c2ccc(C)cc2)C(=O)NCCCn2ccnc2)c2ccccc21 | . | . | 20.6µM* | ? | .
COc1ccc(CSCC(=O)N/N=C/c2ccccc2O)cc1 | ? | ? | 2.59µM* | 2.91µM* | 115.4
CCOC(=O)c1cccc(NS(=O)(=O)c2ccc(-c3coc(C)n3)cc2)c1 | . | . | ? | 1.2% | .
CCOC(=O)c1cnc(SCc2nc(N)nc(Nc3ccccc3)n2)nc1N | -17.5% | -18.5% | 16.4µM* | 16.4µM* | 5.9
